According to PubChem BioAssay AID720697 (Broad Institute, 2013):
Potency and affinity values are given separately. Results filed as inconclusive are left out. Values without a mark were called inactive.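 The calls were made as follows: active = signal loss with fitted half-maximal concentration at or below twice the top valid tested dose in every test run; inconclusive = runs disagree, flat 30 to 70% signal loss, or poor fit; inactive = all runs flat, opposite direction, or potency beyond limit.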

Test: general mammalian cell viability loss – inhibitor set, cherry-pick, set 2, cytotoxicity control for miR-122 modulator project, dose response (AID 720697);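 also: 0% = median of neutral control wells and -100% = MG132 positive control wells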
Settings: HEK293T viability, CellTiter-Glo luminescence, 48 h; series mostly up to 26 µM; activity change, negative = cytotoxicity: at the top concentration

Compound | activity change, negative = cytotoxicity
Cc1cc(C(=O)Nc2ccc3c(c2)C(=O)N(C)[C@H]2CC[C@H](CC(=O)N[C@H](C)c4ccccc4)O[C@H]2CO3)no1 | 37.3%
C[C@H](CO)N1C[C@H](C)[C@H](CN(C)C(=O)NC2CCCCC2)Oc2ncc(-c3cccc(C(F)(F)F)c3)cc2C1=O | 124% [at 23.5 µM]
O=C(c1cccnc1)N1C[C@H]2[C@@H](c3ccccc31)[C@H](CO)N2C(=O)Nc1ccccc1 | -18.4%
COc1ccc(NS(=O)(=O)c2ccc(NC(=O)C(C)(C(F)(F)F)C(F)(F)F)cc2)nn1 | 69.7%
CCC(=O)N1[C@H](CO)[C@@H](c2ccccc2)[C@@H]1CN(CC)C(=O)c1cccc(F)c1 | 83.6%
COc1cccc(CNC(=O)C[C@@H]2CC[C@@H]3[C@@H](COc4ccc(NC(C)=O)cc4C(=O)N3C)O2)c1 | 111%
O=C(Nc1ccc(Cl)cc1)N1C[C@H]2[C@@H](c3ccccc31)[C@H](CO)N2CC1CCCCC1 | -67.3%
COc1ccc(C(C#N)Nc2ccc(C)cc2)cc1 (centres undefined) | 1.55%
COc1cc(NC(=O)c2c(F)c(F)c(F)c(F)c2F)c(OC)cc1Cl | -41.5%
COc1nnc(-c2ccc(N3CCOCC3)c(NC(=O)c3ccccc3)c2)c2ccccc12 | -5.55%
CO[C@H]1CN(C)C(=O)c2cc(NC(=O)Nc3ccc(Cl)c(Cl)c3)ccc2OC[C@@H](C)NC[C@@H]1C | -6.02%
Fc1ccc(CN2CCN(c3ncnc4scc(-c5ccc(F)cc5)c34)CC2)cc1 | 26%
CNC(=O)C[C@H]1CC[C@H]2[C@@H](COc3ccc(NC(=O)C(C)C)cc3C(=O)N2C)O1 | 58.9%
CNC(=O)C[C@@H]1CC[C@H]2[C@@H](COc3ccc(NC(=O)C(C)C)cc3C(=O)N2C)O1 | 52.1%
C[C@@H]1CN([C@H](C)CO)S(=O)(=O)c2ccc(C3=CCCCC3)cc2O[C@@H]1CN(C)C(=O)Nc1ccc2c(c1)OCO2 | 88.1%
CCOc1ccc(NC(=S)N(CCCN2CCCC2)Cc2cccn2Cc2ccc(Cl)cc2)cc1 | 11.3%
Cc1ccc(-c2nnn(CC(=O)N(CC(=O)NCC3CCCO3)c3ccccc3)n2)o1 (centres undefined) | 27.2%
COCC(=O)Nc1ccc2c(c1)C(=O)N(C)[C@H]1CC[C@@H](CC(=O)NCCCN(C)C)O[C@H]1CO2 | 72.5%
CCC(=O)N(C)C[C@@H]1[C@H](c2ccc(-c3ccccc3F)cc2)[C@H](CO)N1C(C)=O | 5.59%
CCC(=O)N1C[C@H]2[C@@H](c3ccccc31)[C@H](CO)N2Cc1cc(F)ccc1F | 39.1%

Compound | activity change, negative = cytotoxicity
Cc1ccc(C(=O)n2nc(-c3ccccc3)nc2NCc2ccco2)cc1 | 11.4%
COc1cc(N)c(Cl)cc1NC(=O)c1ccccc1 | 140%
CO[C@@H]1CN(C)C(=O)c2ccc(NS(=O)(=O)c3cccc(F)c3)cc2OC[C@@H](C)NC[C@H]1C | -41.8%
CNC(=O)C[C@@H]1CC[C@@H]2[C@@H](COc3ccc(NC(=O)Nc4ccccc4OC)cc3C(=O)N2C)O1 | 43.5%
CN1C(=O)c2cc(NC(=O)c3ccc4c(c3)OCO4)ccc2OC[C@H]2O[C@@H](CC(=O)O)CC[C@@H]21 | 128%
C[C@@H]1CN([C@@H](C)CO)S(=O)(=O)c2ccc(-c3ccccc3)cc2O[C@@H]1CN(C)C(=O)c1ccc2c(c1)OCO2 | -14.7%
CNC(=O)C[C@H]1CC[C@@H]2[C@H](COc3ccc(NC(=O)c4ccccc4OC)cc3C(=O)N2C)O1 | -10.4%
COC(=O)C[C@H]1CC[C@@H]2[C@H](COc3ccc(NC(=O)c4cccs4)cc3C(=O)N2C)O1 | 118%
CCN(CC)CCNC(=O)c1ccc(NC(=O)c2cn(-c3ccc(F)cc3)nc2-c2cccc(OC)c2)cc1 | -17.7% [at 6 µM]
C[C@H]1CN([C@@H](C)CO)C(=O)c2cc(C#CC3CCCC3)cnc2O[C@H]1CN(C)C(=O)Cc1ccccn1 | -5.5%
CC(C)C(=O)Nc1ccc2c(c1)C(=O)N(C)[C@H]1CC[C@@H](CC(=O)NCCCN(C)C)O[C@H]1CO2 | 82%
O=C(c1cccnc1)N1C[C@H]2[C@@H](c3ccccc31)[C@H](CO)N2C(=O)C1CCCC1 | 94.1% [at 23.5 µM]
C[C@H]1CN([C@@H](C)CO)S(=O)(=O)c2ccc(C#CC3CCCCC3)cc2O[C@@H]1CN(C)C | 20.7%
C[C@@H]1CN([C@H](C)CO)S(=O)(=O)c2ccc(C#Cc3ccccc3F)cc2O[C@@H]1CN(C)C(=O)Cc1ccncc1 | 20%
CC(C)C(=O)Nc1ccc2c(c1)C(=O)N(C)[C@H]1CC[C@H](CC(=O)Nc3cccc(F)c3)O[C@@H]1CO2 | 43.4%
C/C=C/c1ccc2c(c1)O[C@H](CN(C)C(=O)Cc1cccnc1)[C@H](C)CN([C@H](C)CO)S2(=O)=O | 132%
COc1ccc(N2CCN(C(=O)CSc3nnc(CNc4ccccc4)o3)CC2)cc1 | 72.4%
COc1cccc(COc2cc3ccccc3nc2C)c1 | 0.355%
C/C=C/c1ccc([C@@H]2[C@@H](CO)N(Cc3ccccn3)[C@H]2CNC(=O)CC)cc1 | 51.4% [at 23.5 µM]
